Results on 87 compounds are retold here after article PMC4336329 (PLoS ONE, 2015).

Among all 310,000 compounds or so, about 2,200 (0.71%) showed an effect of 50% or more. Effects have a minus sign here. Many of the other results were omitted from the sample, so strong results are more common in it than they were.

The target of the test is human ether-à-go-go-related gene (hERG) potassium channel (human, UniProt Q12809). Description: primary screen, population patch clamp on CHO cells stably expressing hERG; higher = less effect of the substance.
human ether-à-go-go-related gene (hERG) potassium channel, sequence (Q12809 whole entry, looked up): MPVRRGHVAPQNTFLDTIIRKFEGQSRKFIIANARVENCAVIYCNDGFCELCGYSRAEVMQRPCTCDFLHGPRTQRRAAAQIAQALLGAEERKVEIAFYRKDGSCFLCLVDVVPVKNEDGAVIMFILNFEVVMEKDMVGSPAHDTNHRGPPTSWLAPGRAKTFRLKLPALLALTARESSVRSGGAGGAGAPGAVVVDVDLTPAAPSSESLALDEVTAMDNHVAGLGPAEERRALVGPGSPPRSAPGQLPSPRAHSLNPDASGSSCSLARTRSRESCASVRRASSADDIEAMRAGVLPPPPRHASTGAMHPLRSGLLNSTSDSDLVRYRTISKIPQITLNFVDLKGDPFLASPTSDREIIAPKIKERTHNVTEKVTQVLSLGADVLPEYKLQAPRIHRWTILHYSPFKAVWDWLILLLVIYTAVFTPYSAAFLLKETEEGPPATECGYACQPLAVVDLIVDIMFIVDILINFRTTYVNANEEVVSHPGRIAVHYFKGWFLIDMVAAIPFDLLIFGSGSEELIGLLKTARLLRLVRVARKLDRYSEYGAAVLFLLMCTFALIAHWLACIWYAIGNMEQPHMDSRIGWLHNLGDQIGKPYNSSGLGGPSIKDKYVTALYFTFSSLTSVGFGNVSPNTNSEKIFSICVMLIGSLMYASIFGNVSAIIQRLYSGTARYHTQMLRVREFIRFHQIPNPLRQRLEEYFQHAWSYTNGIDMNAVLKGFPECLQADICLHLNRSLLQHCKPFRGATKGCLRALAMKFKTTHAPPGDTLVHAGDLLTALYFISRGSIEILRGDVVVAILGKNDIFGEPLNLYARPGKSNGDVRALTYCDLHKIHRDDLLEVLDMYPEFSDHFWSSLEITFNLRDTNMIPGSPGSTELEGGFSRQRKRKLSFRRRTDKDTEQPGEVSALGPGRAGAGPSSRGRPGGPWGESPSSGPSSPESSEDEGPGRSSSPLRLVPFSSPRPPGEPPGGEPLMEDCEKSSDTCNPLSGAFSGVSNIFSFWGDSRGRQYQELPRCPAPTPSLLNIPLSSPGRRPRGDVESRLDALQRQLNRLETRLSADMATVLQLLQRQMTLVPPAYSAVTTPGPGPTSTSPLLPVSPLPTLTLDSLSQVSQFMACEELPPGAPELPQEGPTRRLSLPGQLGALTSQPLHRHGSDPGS
As for `CCO[C@@H]1OC(C(=O)N2CCN(Cc3ccc4c(c3)OCO4)CC2)=C[C@H](c2ccc(C(F)(F)F)cc2)[C@H]1CCCO`, the “hERG current change (%, negative = inhibition) at 1uM” value came out at 3.44%.

Regarding `CCOC(=O)[C@H]1[C@H]2COc3ccc(OC)cc3[C@@H]2N2C(=O)c3cc(OC)c(OC)cc3NC(=O)[C@@]12C`, the “hERG current change (%, negative = inhibition) at 1uM” value was 5.4%.

As to `Cc1nc2sccn2c(=O)c1CCN1CCC(=C(c2ccccc2)c2ccc(F)cc2)CC1`, the “hERG current change (%, negative = inhibition) at 1uM” value is -78.8%. In the case of `O=C(O)C(=O)O.c1ccc(COc2ccc(OCCCN3CCCCC3)cc2)cc1`, the “hERG current change (%, negative = inhibition) at 1uM” value is -57.7%. Turning to `COc1ccc(Br)cc1C(=O)Nc1cccc(C)c1C`, the “hERG current change (%, negative = inhibition) at 1uM” value was 2.14%. Regarding `CCOc1ccc(CN2CCN(Cc3ccsc3)C(CCO)C2)cc1CO` (stereo not drawn), the “hERG current change (%, negative = inhibition) at 1uM” value is -17.3%. For the compound `Cc1cnc(CN(C)C(=O)CC2C(=O)NCCN2Cc2cccc(F)c2F)[nH]1` (stereo not drawn), the “hERG current change (%, negative = inhibition) at 1uM” value is listed as 11.2%. Consider `COc1ccc2[nH]c(C(=O)NCc3ccccc3)c(C)c2c1.Cl`, for which the “hERG current change (%, negative = inhibition) at 1uM” value turned out to be 10.3%. To `O=C(O)C(=O)O.c1ccc(COc2ccc(OCCCN3CCCC3)cc2)cc1` belongs -39.1%; to `O=C(CCc1nnc2ccc(N3CCCC3)nn12)Nc1cc(F)ccc1F`, -9.58%.

Take `Cc1cc(CNC(=O)CC2C(=O)NCCN2CC(C)(C)C)nn1C` (stereo not drawn): the “hERG current change (%, negative = inhibition) at 1uM” value is listed as 10.4%. In the case of `COc1ccc(N2CCN(CC(O)COC(c3ccccc3)c3ccccc3)CC2)cc1` (stereo not drawn), the “hERG current change (%, negative = inhibition) at 1uM” value was -14.2%. Then `Cc1cc(C)c2cc(CN(CCO)C(=O)Nc3ccc(Cl)cc3)c(=O)[nH]c2c1`, with 3.03%. Regarding `Cc1ccc(Cn2cccc(NC(=O)CCC3CCCC3)c2=O)cc1`, the “hERG current change (%, negative = inhibition) at 1uM” value was determined as 1.91%. Then `CCCN(CCC)CC(O)COc1ccc([N+](=O)[O-])cc1` (stereo not drawn), with -81.4%; and `c1ccc(CN2CCC(Nc3nc(-c4cccnc4)nc4ccccc34)CC2)cc1`, with -74.6%; and `COc1ccc(/C=N/N=C(/N)N[N+](=O)[O-])c(OC)c1`, with 7.59%. To `CC1(C)CC(NC(=O)Cc2ccc(Cl)cc2)CC(C)(C)N1` belongs 16.7%; to `COC(=O)c1ccc(/C=N/NC(=O)C2CC(=O)N(c3ccc(F)cc3)C2)cc1` (stereo not drawn), 16.8%; to `FC(F)(F)c1ccc(-c2noc(CN3CCCN(C4CCCCC4)CC3)n2)cc1`, -75.3%.

In the case of `O=C(NC1CCN(Cc2ccccc2Cl)CC1)c1ccccc1`, the “hERG current change (%, negative = inhibition) at 1uM” value is on record as 10%.

For `CS(=O)(=O)N1N=C(c2ccco2)CC1c1ccccc1Cl` (stereo not drawn), the “hERG current change (%, negative = inhibition) at 1uM” value stood at 9.15%. For `COc1cccc(CCNC(=O)c2ccc(C#N)cc2)c1`, the “hERG current change (%, negative = inhibition) at 1uM” value is given as 8.19%. Regarding `O=C(CCC1CCCCC1)NCCN1C2=NC[C@@H](Cc3ccccc3)N2C[C@H]1Cc1ccc(O)cc1`, the “hERG current change (%, negative = inhibition) at 1uM” value is recorded as -0.771%.

As to `CC(=O)O.NCC(c1ccco1)c1c[nH]c2ccccc12` (stereo not drawn), the “hERG current change (%, negative = inhibition) at 1uM” value came out at 12.2%.

For `COc1ccc(C(=O)CN2CCN(S(=O)(=O)c3cccc([N+](=O)[O-])c3)CC2)cc1OC`, the “hERG current change (%, negative = inhibition) at 1uM” value was 3.44%. Then `CCN(CC(=O)NCCc1ccc(F)cc1)Cc1nc2ccccc2c(=O)[nH]1`, with 1.66%.

As to `O=C(c1cccc(S(=O)(=O)N2CCOCC2)c1)N(Cc1ccc(F)cc1)Cc1ccco1`, the “hERG current change (%, negative = inhibition) at 1uM” value was -55.2%. For `Cc1ccc(OCCOCCN2CCN(C)CC2)c(C(C)(C)C)c1.O=C(O)C(=O)O`, the “hERG current change (%, negative = inhibition) at 1uM” value was 13.2%. Turning to `c1ccc(CNCc2ccc3c(c2)OCO3)nc1`, the “hERG current change (%, negative = inhibition) at 1uM” value is recorded as 11%. Then `Cc1ccc(NS(=O)(=O)c2ccc3c(c2)N(C)CCO3)cc1`, with -79.6%; and `Cc1cc(=O)n2nc(N3CCC(C(=O)NCC(C)c4ccccc4)CC3)sc2n1` (stereo not drawn), with 11.7%; and `O=C(CCN1CCN(C/C=C/c2ccccc2)CC1)Nc1cccc(F)c1`, with -62.6%.

Take `CCCCn1c(N)c(N(CC(C)C)C(=O)c2cccc(S(=O)(=O)N3CCCCCC3)c2)c(=O)[nH]c1=O`: the “hERG current change (%, negative = inhibition) at 1uM” value stood at 4.52%. Then `O=C(CNC(=O)/C(=C\c1ccc(Br)cc1)NC(=O)c1ccccc1)OCc1ccccc1`, with -48%; and `CN(C)S(=O)(=O)c1cccc(C(=O)N(Cc2ccc(F)cc2)Cc2ccco2)c1`, with -14.6%; and `C=CCn1c(SCC(=O)OCC)nc2cc(C(=O)NCc3ccco3)ccc2c1=O`, with -9.92%. With `CN(CC(=O)NCc1ccccc1)Cc1ccc(Cl)cc1`, the “hERG current change (%, negative = inhibition) at 1uM” value is 2.36%.

As for `Cl.Nc1ccc2c(c1)OCCOCCOCCOCCOCCO2`, the “hERG current change (%, negative = inhibition) at 1uM” value came out at -12.2%. Then `COC(=O)CCC(=O)N(C)CC1CCCN(CCc2cccc(C(F)(F)F)c2)C1` (stereo not drawn), with -39.9%; and `COc1ccc(CN2CCCN(S(=O)(=O)c3ccc(Br)cc3)CC2)cc1`, with -75.6%. To `O=C(O)c1cc(NC(=O)c2ccc3c(c2)C(=O)N(Cc2ccccc2)C3=O)cc(C(=O)O)c1` belongs 11.7%; to `COC(=O)C1C(=O)C2=C(CC1C)NC(C)=C(C(=O)OCc1ccc(OC)cc1)C2c1ccc(C)o1` (stereo not drawn), 0.03%; to `C=CCc1ccccc1OCC(O)CN1CCN(c2ccccc2OC)CC1.Cl` (stereo not drawn), -52.3%.

Take `CCc1ccc(CN2CCC(n3nccc3NC(=O)c3ccccc3C)CC2)cc1`: the “hERG current change (%, negative = inhibition) at 1uM” value was -85.1%. `CC(/C=N/NC(=O)c1ccncc1)=C\c1ccco1`: the “hERG current change (%, negative = inhibition) at 1uM” value is on record as 14.7%. As to `COCCn1c(SCC(=O)c2c[nH]c3ccccc23)nnc1-c1ccncc1`, the “hERG current change (%, negative = inhibition) at 1uM” value is 7.84%. As to `FC(F)(F)c1cccc(N2CCN(C(=S)NCC3CCCO3)CC2)c1` (stereo not drawn), the “hERG current change (%, negative = inhibition) at 1uM” value is listed as 4.59%. Turning to `O=C(CN1CCC(O)(c2ccc(F)cc2)CC1)NCc1ccc(F)cc1`, the “hERG current change (%, negative = inhibition) at 1uM” value was -0.396%. `O=C(CN1CCCCC1)Nc1ccccc1Cl`: the “hERG current change (%, negative = inhibition) at 1uM” value was 13.9%.

Regarding `Cc1ccc(S(=O)(=O)c2cc3c(=O)n4ccccc4nc3n(C3CCCCC3)c2=N)cc1`, the “hERG current change (%, negative = inhibition) at 1uM” value is recorded as -0.427%. To `Cc1ccc2nc(CSc3nnc(-c4ccco4)n3-c3ccccc3)cc(=O)n2c1` belongs -2.87%; to `CCCN(C(=O)CCl)C1=CCCCC1`, 26.6%; to `CN(C)S(=O)(=O)c1ccc2nnn(O)c2c1`, 7.89%. As to `CC(C)=CCN1CCN(Cc2ccc3nsnc3c2)CC1CCO` (stereo not drawn), the “hERG current change (%, negative = inhibition) at 1uM” value is reported as 4.93%. To `COc1ccc(-c2nc(-c3ccc4c(c3)OCO4)[nH]c2-c2ccc(OC)cc2)cc1` belongs 14.7%; to `CCCCCCCCCCCCCCCC(=O)OC/C=C(C)/C=C/C=C(C)/C=C/C1=C(C)CCCC1(C)C`, 10.2%.

On to `CN(CC1CCCN(CCc2ccc(Cl)cc2)C1)C(=O)c1ccoc1` (stereo not drawn), for which the “hERG current change (%, negative = inhibition) at 1uM” value is recorded as -85.3%. For the compound `CCOC(=O)C1CCCN(CCC(=O)Nc2c(C(=O)OC)[nH]c3cc(OC)ccc23)C1` (stereo not drawn), the “hERG current change (%, negative = inhibition) at 1uM” value is on record as -38%. As to `O=C(O)COc1ccccc1`, the “hERG current change (%, negative = inhibition) at 1uM” value is listed as 14.1%.

For `Cc1cc(=O)n2nc(N3CCCC(C(=O)NCCC4=CCCCC4)C3)sc2n1` (stereo not drawn), the “hERG current change (%, negative = inhibition) at 1uM” value is listed as -4.44%. To `CN1CCN(CC(=O)Nc2cccc([N+](=O)[O-])c2)CC1` belongs 5.95%. As to `C=CCNC(=O)C1CCN(c2ccc(S(=O)(=O)N3CCOCC3)cc2[N+](=O)[O-])CC1`, the “hERG current change (%, negative = inhibition) at 1uM” value came out at -2.79%.

Turning to `Cc1ccc(C(=O)/C=C\NCc2ccccc2)cc1`, the “hERG current change (%, negative = inhibition) at 1uM” value was determined as 7.27%. Then `Cc1cc(N2CCCC2)ccc1NC(=O)CN1C(=O)NC(C)(c2ccccc2)C1=O` (stereo not drawn), with 16%.

As for `O=C(CCNS(=O)(=O)c1cccc2nsnc12)Nc1ccc2c(c1)OCCO2`, the “hERG current change (%, negative = inhibition) at 1uM” value is recorded as 12%.

In the case of `O=c1[nH]c(CN2CCN(S(=O)(=O)/C=C/c3ccccc3)CC2)nc2ccccc12`, the “hERG current change (%, negative = inhibition) at 1uM” value is on record as -18.2%.

For `O=C(C[n+]1cc(-c2ccc(Cl)cc2)n2c1CCCCC2)c1ccccc1.[Br-]`, the “hERG current change (%, negative = inhibition) at 1uM” value is -2.53%.

As for `CCS(=O)(=O)N1Cc2ccccc2CC1C(=O)Nc1ncc(C)s1` (stereo not drawn), the “hERG current change (%, negative = inhibition) at 1uM” value amounted to 7.83%. As for `O=C(NCc1cccnc1)Nc1ccc(Cl)cc1`, the “hERG current change (%, negative = inhibition) at 1uM” value came to -18.3%. Take `Cc1cc(N2CCN(S(=O)(=O)Cc3ccccc3)CC2)n2ncnc2n1`: the “hERG current change (%, negative = inhibition) at 1uM” value is -11.4%. To `CCN(CC)CCN1C(=O)c2ccccc2NC1c1ccc(Br)cc1` (stereo not drawn) belongs -82.8%. Then `CN1CCN(C(=O)/C(=C/c2ccccc2)c2ccccc2)CC1`, with -33.2%. To `OCCOc1ccc(CN2CCN(CCCc3ccccc3)C(CCO)C2)cc1` (stereo not drawn) belongs -19.8%; to `CN(C)CCCN(C(=O)c1ccc(Br)s1)c1nc2cc3c(cc2s1)OCO3.Cl`, 4.06%; to `CCCNC(=O)C1(CC2CC(c3ccccc3)=NO2)CCN(C(=O)CCCCCBr)CC1` (stereo not drawn), -5.35%.

Turning to `CCOc1cc(C2NC(=O)NC(C)=C2C(=O)OC(C)CC)cc(Br)c1O` (stereo not drawn), the “hERG current change (%, negative = inhibition) at 1uM” value stood at 10.2%. Then `CC(Oc1ccc(Cl)cc1Cl)C(=O)OCC(=O)c1c(N)n(C)c(=O)n(C)c1=O` (stereo not drawn), with -57.5%; and `Cc1scc(-c2n[nH]c(=S)n2C(C)c2ccccc2)c1C` (stereo not drawn), with 8.59%; and `CCc1ccc(NC(=O)c2noc(C(C)C)c2[N+](=O)[O-])cc1`, with 8.97%. For `Nc1c(C(=O)NCCN2CCOCC2)c2nc3ccccc3nc2n1-c1ccccc1`, the “hERG current change (%, negative = inhibition) at 1uM” value stood at -3.09%. Turning to `CN(C)c1cccc(C(=O)OC(C(=O)Nc2ccc(Cl)cc2C(F)(F)F)c2ccccc2)c1` (stereo not drawn), the “hERG current change (%, negative = inhibition) at 1uM” value turned out to be 0.322%.

`c1ccc(CCCN2CCOCC2)cc1`: the “hERG current change (%, negative = inhibition) at 1uM” value was determined as 22.1%. With `Cl.c1ccc(CNc2c3c(nc4ccccc24)CCC3)cc1`, the “hERG current change (%, negative = inhibition) at 1uM” value is given as -75.8%. As to `O=[N+]([O-])c1ccc(C[n+]2c(-c3ccccc3)cc(-c3ccccc3)cc2-c2ccccc2)cc1.[O-][Cl+3]([O-])([O-])[O-]`, the “hERG current change (%, negative = inhibition) at 1uM” value was 7.61%.

As to `COc1ccc(Nc2nc(NCCCN3CCOCC3)nc(N)c2[N+](=O)[O-])cc1`, the “hERG current change (%, negative = inhibition) at 1uM” value was determined as 3.71%. Regarding `Cc1c(C(=O)Nc2ccc(S(=O)(=O)N(C)C3CCN(C)CC3)cc2)oc2ccccc12`, the “hERG current change (%, negative = inhibition) at 1uM” value was 3.99%.
